# High-throughput results as filed in PubChem.
# GluA2 TARP mod = modulators of GluA2-stargazin AMPA receptor complexes, primary screen, cell-based, membrane potential dye | Voltage-dependent calcium channel gamma-2 subunit (Mus musculus) + Glutamate receptor 2 … | HEK293 GluA2+stargazin, membrane potential dye (FDSS), glutamate EC50; hits were called plate by plate, in both directions | calls only at 30 µM | actives 3.5% (n = 40,000) | AID 1259245, 2017;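 active means any of four per-well response measures lying three or more SD from its plate-wide compound average, in either direction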
# GIRK2 act = activators of NPY4-receptor-primed GIRK2 channels, summary, cell-based, HEK293, thallium flux. G protein-activated inward rectifier potassium channel 2 (Homo sapiens), P48051. HEK293 GIRK2/NPY4 cells, thallium flux fluorescence. activation (% efficacy), % for hits at 37.5 µM. 34,000 tested, under 10 active;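 active means primary screen hit, no activity in plain HEK293 cells, and in GIRK2-only cells above 5% efficacy rising with concentration; inactive means the rest, including fluorescent compounds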;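 further: efficacy is normalized control-subtracted fluorescence 15 s after thallium addition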
# Starred values were filed as active, the others as inactive; i = inactive; . = not tested or not shown; + = active, no number. This is one part of a sample in which hits are shown more often than they occur.
SMILES,GluA2 TARP mod,GIRK2 act
O=C(NCc1cccs1)N1CCC(c2nnc(-c3ccc(F)cc3)o2)CC1,i,i
CC1(C)CC(=O)C2=C(C1)NC1=C(C(=O)c3ccccc31)C2c1ccc(C(F)(F)F)cc1 (stereo not given),+,.
COCC(=O)N1CCCc2ccc(NC(=O)Cc3ccccc3Cl)cc21,i,i
COc1cc(C2NC(=O)NC(O)(C(F)(F)F)C2C(C)=O)ccc1OCc1ccc(Cl)cc1 (stereo not given),i,.
CCc1c(C)nc(-n2nc(-c3ccco3)cc2NC(=O)c2cc(C3CC3)on2)[nH]c1=O,i,i
Cc1cc(NC(=O)c2ccc(C(C)(C)C)cc2)n(C(C)C)n1,.,i
O=C1CC(c2nc3ccccc3n2Cc2ccc(F)cc2)CN1Cc1ccccc1 (stereo not given),+,.
CCOc1ccc(C)cc1S(=O)(=O)NCC(c1cccn1C)N1CCCC1 (stereo not given),i,i
Cc1ccc(S(=O)(=O)N2CCN(CCn3cccn3)CC2)c(C)c1,+,i
COc1ccc(CNC(=O)C(=O)NCCC2CCCCN2S(=O)(=O)c2ccccc2)cc1 (stereo not given),i,.
CC(C)(C)N1CC(c2nc3ccccc3n2Cc2c(F)cccc2Cl)CC1=O (stereo not given),+,.
COc1cccc2sc(N(Cc3cccnc3)C(=O)c3cc(C)nn3C)nc12,i,i
CSc1ccccc1CN1CCC(CNC(=O)/C=C/c2ccc3c(c2)OCO3)CC1,i,i
CCCCn1c(SCC(=O)N2CCCCC2)nc2c(-c3ccccc3)c[nH]c2c1=O,.,i
O=C(NCC(O)Cc1ccccc1)C(=O)Nc1ccccc1Cl (stereo not given),i,i
Cc1cc(C)cc(OCCNC(=O)c2cccs2)c1,i,i
O=C(Cn1cnc2c(sc3cccc(F)c32)c1=O)NCc1ccccc1Cl,.,i
COc1cccc(CC(=O)N2CCC(CN3CCN(C)CC3C)CC2)c1 (stereo not given),i,i
O=c1ccc(-c2cccs2)nn1CCCNS(=O)(=O)c1cccc(C(F)(F)F)c1,+,i
COc1ccc2nc(-c3cccc(NC(=O)c4c(F)cccc4F)c3)cn2n1,i,i
O=C(CSc1cccc2cccnc12)N1CCCCCC1,i,i
CCSc1ccccc1C(=O)N1CCN(c2ncnc3c2nnn3-c2ccc(C)cc2)CC1,i,.
O=C(CN1C(=O)c2ccccc2S1(=O)=O)Nc1nc2ccc([N+](=O)[O-])cc2s1,i,i
C=C(C)CN1CCN(c2cc(C)nc3c4c(C)cc(C)nc4nn23)CC1,+,i
O=C(NCCn1nc(-n2cccn2)ccc1=O)c1ccc2nsnc2c1,.,i
SMILES,GluA2 TARP mod,GIRK2 act
CN(C1CCCC1)S(=O)(=O)c1ccc(C(=O)Nc2sc3c(c2C(N)=O)CCCC3)cc1,i,.
CCS(=O)(=O)Nc1ccc2c(c1)N(C(=O)C(C)(C)C)CC2,i,i
Cc1cc(C)cc(Nc2nc(NC3CCCCC3)nc(N3CCOCC3)n2)c1,i,i
Cc1cccc(-c2nc3c(c(SCC(=O)N(C)C)n2)CCCC3)c1,i,i
CSCCC(C)(O)CNC(=O)C(=O)NCCc1ccccc1 (stereo not given),i,i
COC(=O)COc1ccc2c(c1)O/C(=C\c1cccs1)C2=O,+,.
COCCn1c(SCc2ccccc2)nnc1-c1cn(C)nc1OC,i,i
COc1ccc(S(=O)(=O)NCCOc2ccc(-c3ccc(F)cc3)nn2)cc1,i,i
COc1ccc(OCC(=O)Nc2ccc3c(c2)N(CCC(C)C)C(=O)C(C)(C)CO3)cc1,i,.
O=C(Nc1c2c(nn1-c1ccccc1)CS(=O)(=O)C2)C(=O)NC1CCCCC1,i,i
COc1nn(C)cc1C(=O)NCC(=O)Nc1ccc(F)c(C(F)(F)F)c1,+,i
Cc1ccc(CN2C(=O)NC3(CCN(C(=O)Nc4ccc(F)c(Cl)c4)CC3)C2=O)cc1,+,i
COc1cc([N+](=O)[O-])ccc1NC(=O)c1ccc(=O)n(Cc2ccccc2Cl)c1,i,i
CCOC(=O)c1c(NC(=O)c2ccc(S(=O)(=O)N(C)C3CC3)cc2)sc2c1CCN(CC)C2,+,i
CCc1nnc(NS(=O)(=O)c2ccc(NC(=O)c3ccc([N+](=O)[O-])o3)cc2)s1,i,.
O=C(Nc1cccc(C(F)(F)F)c1)C1CC(=O)N(c2ccc(F)cc2)C1 (stereo not given),+,.
CCCc1nnc2c(=O)n(-c3cc(C)cc(C)c3)ccn12,+,i
Cc1cc(C)cc(NC(=O)N2CCC3(CC2)NC(=O)N(Cc2ccc(Cl)cc2)C3=O)c1,i,i
COc1cc([N+](=O)[O-])ccc1NC(=O)c1ccc(=O)n(Cc2ccccc2F)c1,+,i
COc1ccccc1C1(C(=O)N2CCC(c3ccsc3)CC2)CCOCC1,+,i
COc1ccccc1C(=O)Oc1c(S(=O)(=O)c2ccc(C)cc2)c(C)nn1C(C)(C)C,i,.
Cc1ccc(C)c2sc(N(CC3CCCO3)C(=O)Cn3c(=O)oc4ccccc43)nc12 (stereo not given),.,i
O=C(c1ccc([N+](=O)[O-])o1)N(C(=O)N1CCCCC1)c1ccc(Cl)cc1,+,.
O=C(NCC1(O)CCOCC1)C(=O)Nc1ccc2c(c1)OCCO2,i,i
COc1ccccc1-c1c(C)oc2cc(OCC=C(C)C)ccc2c1=O,+,.
SMILES,GluA2 TARP mod,GIRK2 act
Cc1ccc(S(=O)(=O)N(C)CC(O)Cn2nc(C)cc2C)cc1 (stereo not given),i,i
Cc1nc(N2CCN(c3ccccc3F)CC2)c2c3c(sc2n1)CCCC3,i,.
Cn1ccnc1N1CCN(CC(=O)N2CCCCCC2)CC1,i,i
COc1ccc(/C=C2\Oc3c(cc4c(c3C)OCN(Cc3ccco3)C4)C2=O)cc1OC,+,i
O=C(CN1C(=O)CCC1=O)N1CC(c2nc(-c3cccc(C(F)(F)F)c3)no2)C1,.,i
CCc1nc2ccccc2n1CCOc1ccccc1,i,.
Cc1ccc(Nc2ccc(NC(=O)c3ccc4c(c3)OCO4)cc2)nn1,i,i
Cc1cc(C(=O)N2CCOCC2)nn1CC(=O)NCCc1c[nH]c2ccccc12,i,i
COc1ccc(S(=O)(=O)N2CCN(c3ccc(Nc4ccncc4)nn3)CC2)cc1,+,i
COc1ccc(-c2csc(CN3CCN(C(=O)c4ccc(F)cc4F)CC3)n2)cc1,i,.
COCCN=Cc1c(NCCOC)nc2ccccn2c1=O,+,i
CCC(=O)N1CCCc2ccc(NC(=O)Nc3cc(OC)cc(OC)c3)cc21,.,i
COc1ccc(S(=O)(=O)NCc2ccccc2)cc1N(C)S(=O)(=O)c1ccc(Cl)cc1,+,.
CCOC(=O)c1c(SCC(=O)NCCc2ccc(OC)c(OC)c2)nc(=O)[nH]c1C,i,i
Cn1nc(-c2ccccc2)cc1C(=O)Nc1cccc(-c2cnc3n2CCC3)c1,+,i
CCOC(=O)NCc1nc2ccccc2n1Cc1c(F)cccc1Cl,i,.
O=C(Cc1ccc(Cl)cc1)Nc1ccc2c(c1)CCCN2C(=O)c1ccco1,i,.
Cc1cc(C(=O)Nc2nnc(-c3cc(C)n(C)n3)o2)nn1C,+,i
